Common to all, as to experiment: DAPPL (digital affinity profiling via proximity ligation, sequencing); 10 mM Tris-HCl pH 7.5, 50 mM NaCl, 1 mM DTT, 4% glycerol, room temperature, 30 min; GST-TFs on glutathione beads, 16-mer random dsDNA library, 0.1% formaldehyde crosslink after washing; high values mean tight binding
Holding throughout (details): protein: recombinant; tags: N-terminal GST; dsDNA, one strand shown

The target of test [1] is T1, FLI1 (Homo sapiens, UniProt Q01543 1-452).
T1 sequence: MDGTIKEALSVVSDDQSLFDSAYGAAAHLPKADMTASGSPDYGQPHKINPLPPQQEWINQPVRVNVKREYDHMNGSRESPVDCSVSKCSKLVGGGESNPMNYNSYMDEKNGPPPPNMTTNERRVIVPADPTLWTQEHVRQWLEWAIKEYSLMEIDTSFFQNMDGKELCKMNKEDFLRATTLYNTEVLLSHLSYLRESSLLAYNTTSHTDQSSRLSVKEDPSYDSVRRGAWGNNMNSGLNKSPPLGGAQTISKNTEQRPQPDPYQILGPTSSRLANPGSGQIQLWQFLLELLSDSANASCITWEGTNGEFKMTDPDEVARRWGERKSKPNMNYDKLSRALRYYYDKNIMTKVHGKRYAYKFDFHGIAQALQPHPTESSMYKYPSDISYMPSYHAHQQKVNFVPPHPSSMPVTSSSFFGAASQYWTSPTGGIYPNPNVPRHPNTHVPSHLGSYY
In short, it runs like this: (§1)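 Pools were built from human transcription factors expressed in yeast as GST fusions, captured on glutathione beads and DNA-barcoded, along with a tag-only sample. Incubation with 200 nmole of a 16-mer random double-stranded DNA library lasted 30 min at room temperature in Tris/NaCl/DTT/glycerol buffer, and was followed by washing, 0.1% formaldehyde crosslinking, proximity ligation, PCR amplification and Illumina NextSeq500 sequencing. Binding signal is the quotient of each hexamer's read frequency for a factor and its frequency for the tag-only sample.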

Test [2] deals with T2, ELK1 (Homo sapiens, UniProt P19419 1-428).
T2 sequence: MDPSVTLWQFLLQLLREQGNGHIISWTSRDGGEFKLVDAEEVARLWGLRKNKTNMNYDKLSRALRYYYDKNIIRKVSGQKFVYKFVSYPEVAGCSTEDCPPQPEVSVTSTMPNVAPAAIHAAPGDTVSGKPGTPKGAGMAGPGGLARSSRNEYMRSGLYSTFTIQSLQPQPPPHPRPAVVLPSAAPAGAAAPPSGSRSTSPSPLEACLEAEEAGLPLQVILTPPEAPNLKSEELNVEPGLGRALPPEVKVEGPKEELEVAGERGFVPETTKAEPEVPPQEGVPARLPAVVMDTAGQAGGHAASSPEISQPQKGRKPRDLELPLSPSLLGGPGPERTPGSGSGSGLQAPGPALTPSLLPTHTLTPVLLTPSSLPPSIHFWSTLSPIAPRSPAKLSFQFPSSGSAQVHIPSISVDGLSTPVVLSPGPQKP
In short, it runs like this: as §1

Test [3] has as its target T3, GABPA (Homo sapiens, UniProt Q06546 1-454).
T3 sequence: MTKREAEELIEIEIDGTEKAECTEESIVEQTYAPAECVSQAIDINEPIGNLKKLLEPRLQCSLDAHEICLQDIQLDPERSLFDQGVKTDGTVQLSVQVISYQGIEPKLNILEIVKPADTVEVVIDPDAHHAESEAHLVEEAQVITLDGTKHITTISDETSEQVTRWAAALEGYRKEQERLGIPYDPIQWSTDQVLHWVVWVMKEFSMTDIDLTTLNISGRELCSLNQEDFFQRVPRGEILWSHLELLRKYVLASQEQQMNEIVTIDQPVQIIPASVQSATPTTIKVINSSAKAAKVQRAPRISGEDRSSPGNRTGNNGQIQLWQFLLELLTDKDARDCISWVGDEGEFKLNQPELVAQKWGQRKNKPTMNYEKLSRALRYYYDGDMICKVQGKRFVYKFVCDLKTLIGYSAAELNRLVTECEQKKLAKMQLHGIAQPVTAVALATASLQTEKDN
In short, it runs like this: as §1

For test [4], the target named is T4, ERG (Homo sapiens, UniProt P11308 1-479).
T4 sequence: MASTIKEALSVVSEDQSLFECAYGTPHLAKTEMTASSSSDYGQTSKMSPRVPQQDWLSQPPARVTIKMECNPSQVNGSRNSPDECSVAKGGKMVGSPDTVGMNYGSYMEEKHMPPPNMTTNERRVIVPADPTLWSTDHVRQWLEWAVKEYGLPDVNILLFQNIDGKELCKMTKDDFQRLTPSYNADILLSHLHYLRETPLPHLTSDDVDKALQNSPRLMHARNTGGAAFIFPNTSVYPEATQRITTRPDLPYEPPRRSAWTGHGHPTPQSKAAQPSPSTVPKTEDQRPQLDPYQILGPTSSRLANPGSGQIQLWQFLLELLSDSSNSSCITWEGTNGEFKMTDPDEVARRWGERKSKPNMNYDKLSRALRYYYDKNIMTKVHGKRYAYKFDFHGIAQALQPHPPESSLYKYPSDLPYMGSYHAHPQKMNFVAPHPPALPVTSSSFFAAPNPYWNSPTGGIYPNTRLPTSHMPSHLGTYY
In short, it runs like this:
as §1

Test [5] concerns the target ELF1 (Homo sapiens, UniProt P32519 1-619). In short, it runs like this:
as §1

Test [6] concerns the target T5, EHF (Homo sapiens, UniProt Q9NZC4 1-300).
T5 sequence: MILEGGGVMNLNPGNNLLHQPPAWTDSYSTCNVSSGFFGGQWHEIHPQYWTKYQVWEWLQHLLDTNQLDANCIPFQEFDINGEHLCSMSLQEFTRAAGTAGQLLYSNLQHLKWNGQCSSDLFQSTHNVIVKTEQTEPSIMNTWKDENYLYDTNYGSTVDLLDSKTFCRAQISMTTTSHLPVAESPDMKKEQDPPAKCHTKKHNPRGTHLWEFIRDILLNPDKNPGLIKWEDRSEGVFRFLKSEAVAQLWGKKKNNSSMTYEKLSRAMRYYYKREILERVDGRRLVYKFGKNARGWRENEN
The method, boiled down:
as §1

Test [7] concerns the target SPIB (Homo sapiens, UniProt Q01892 1-262). The method, boiled down:
as §1

Test [8] deals with T6, ELK3 (Homo sapiens, UniProt P41970 1-407).
T6 sequence: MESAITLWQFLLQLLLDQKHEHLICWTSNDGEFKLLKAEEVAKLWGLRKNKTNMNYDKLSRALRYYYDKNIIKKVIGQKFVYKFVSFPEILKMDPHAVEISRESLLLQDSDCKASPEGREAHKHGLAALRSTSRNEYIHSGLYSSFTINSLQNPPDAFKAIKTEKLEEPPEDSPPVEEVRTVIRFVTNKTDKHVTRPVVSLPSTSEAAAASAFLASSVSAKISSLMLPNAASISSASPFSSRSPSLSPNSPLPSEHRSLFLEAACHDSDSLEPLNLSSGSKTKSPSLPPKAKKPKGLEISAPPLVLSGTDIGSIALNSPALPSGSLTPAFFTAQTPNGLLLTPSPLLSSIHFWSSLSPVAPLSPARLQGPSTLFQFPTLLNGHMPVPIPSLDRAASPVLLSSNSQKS
In short, it runs like this: as §1

Test [9] concerns the target T7, FEV (Homo sapiens, UniProt Q99581 1-238).
T7 sequence: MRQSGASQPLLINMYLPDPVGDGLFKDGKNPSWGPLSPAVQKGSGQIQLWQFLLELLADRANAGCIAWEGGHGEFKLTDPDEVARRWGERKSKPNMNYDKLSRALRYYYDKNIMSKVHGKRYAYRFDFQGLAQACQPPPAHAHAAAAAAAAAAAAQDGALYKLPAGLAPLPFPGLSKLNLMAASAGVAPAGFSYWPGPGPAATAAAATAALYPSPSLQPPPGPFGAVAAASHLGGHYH
In short, it runs like this:
as §1

Test [10] concerns the target ETV5 (Homo sapiens, UniProt P41161 1-510). The method, boiled down:
as §1

Test [11] concerns the target T8, SPIC (Homo sapiens, UniProt Q8N5J4 1-248).
T8 sequence: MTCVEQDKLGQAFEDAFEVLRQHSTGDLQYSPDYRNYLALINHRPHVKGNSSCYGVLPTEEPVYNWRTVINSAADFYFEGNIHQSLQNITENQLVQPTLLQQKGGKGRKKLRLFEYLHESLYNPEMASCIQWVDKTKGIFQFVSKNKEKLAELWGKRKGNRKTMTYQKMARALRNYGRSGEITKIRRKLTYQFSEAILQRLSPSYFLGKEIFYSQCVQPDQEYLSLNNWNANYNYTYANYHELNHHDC
The method, boiled down: as §1

Test [12] addresses ELF4 (Homo sapiens, UniProt Q99607 1-663). In short, it runs like this:
as §1

In test [13] the target is ETV1 (Homo sapiens, UniProt P50549 1-477). In short, it runs like this: as §1
The target of test [14] is T9, ERF (Homo sapiens, UniProt P50548 1-548).
T9 sequence: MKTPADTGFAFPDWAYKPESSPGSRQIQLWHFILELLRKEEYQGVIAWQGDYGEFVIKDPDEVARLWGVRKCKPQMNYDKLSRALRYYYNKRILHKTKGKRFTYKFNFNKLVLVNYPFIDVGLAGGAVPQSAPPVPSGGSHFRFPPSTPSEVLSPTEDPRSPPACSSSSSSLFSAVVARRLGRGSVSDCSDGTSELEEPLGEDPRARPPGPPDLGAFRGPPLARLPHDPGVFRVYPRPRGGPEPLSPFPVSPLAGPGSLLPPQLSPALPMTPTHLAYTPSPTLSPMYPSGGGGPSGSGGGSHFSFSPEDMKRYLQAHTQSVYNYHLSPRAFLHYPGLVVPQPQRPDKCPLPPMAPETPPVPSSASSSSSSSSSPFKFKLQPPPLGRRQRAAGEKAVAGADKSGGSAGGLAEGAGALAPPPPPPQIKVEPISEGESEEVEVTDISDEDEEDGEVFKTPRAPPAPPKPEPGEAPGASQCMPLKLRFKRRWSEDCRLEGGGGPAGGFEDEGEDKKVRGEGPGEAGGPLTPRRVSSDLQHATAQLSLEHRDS
In short, it runs like this: as §1

In test [15] the target is T10, ETV3L (Homo sapiens, UniProt Q6ZN32 1-361).
T10 sequence: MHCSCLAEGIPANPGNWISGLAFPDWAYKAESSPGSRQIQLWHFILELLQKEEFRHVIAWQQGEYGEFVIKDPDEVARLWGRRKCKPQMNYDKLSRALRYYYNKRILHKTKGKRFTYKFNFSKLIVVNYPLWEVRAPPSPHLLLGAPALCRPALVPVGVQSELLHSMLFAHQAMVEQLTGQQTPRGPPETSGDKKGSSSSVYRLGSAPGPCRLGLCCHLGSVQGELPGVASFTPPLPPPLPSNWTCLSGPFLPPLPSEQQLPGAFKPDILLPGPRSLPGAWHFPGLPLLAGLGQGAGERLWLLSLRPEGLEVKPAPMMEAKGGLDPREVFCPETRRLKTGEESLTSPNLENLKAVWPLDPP
In short, it runs like this:
as §1

Test [16] concerns the target T11, ETS2 (Homo sapiens, UniProt P15036 1-469).
T11 sequence: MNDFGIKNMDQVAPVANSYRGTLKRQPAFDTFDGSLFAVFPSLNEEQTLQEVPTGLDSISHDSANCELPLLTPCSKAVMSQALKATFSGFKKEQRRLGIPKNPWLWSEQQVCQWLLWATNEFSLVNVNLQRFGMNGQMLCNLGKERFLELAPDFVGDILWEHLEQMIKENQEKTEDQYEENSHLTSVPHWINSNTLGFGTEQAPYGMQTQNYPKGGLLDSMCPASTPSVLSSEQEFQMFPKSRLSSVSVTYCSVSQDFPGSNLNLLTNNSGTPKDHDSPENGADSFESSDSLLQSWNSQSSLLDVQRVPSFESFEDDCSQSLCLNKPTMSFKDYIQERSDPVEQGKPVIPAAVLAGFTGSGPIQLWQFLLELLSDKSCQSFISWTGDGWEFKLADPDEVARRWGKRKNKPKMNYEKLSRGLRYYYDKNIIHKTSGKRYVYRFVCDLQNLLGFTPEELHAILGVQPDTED
In short, it runs like this:
as §1

Test [17] deals with T12, ELF5 (Homo sapiens, UniProt Q9UKW6-2 1-255).
T12 sequence: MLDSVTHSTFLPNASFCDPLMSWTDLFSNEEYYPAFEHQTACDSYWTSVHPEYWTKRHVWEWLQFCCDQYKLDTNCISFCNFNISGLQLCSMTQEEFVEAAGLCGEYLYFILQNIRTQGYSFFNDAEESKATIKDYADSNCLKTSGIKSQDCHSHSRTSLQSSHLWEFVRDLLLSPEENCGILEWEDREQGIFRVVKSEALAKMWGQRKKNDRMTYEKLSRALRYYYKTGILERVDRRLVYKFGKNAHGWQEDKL
The method, boiled down:
as §1

Test [18] concerns the target T13, ETV3 (Homo sapiens, UniProt P41162-2 1-143).
T13 sequence: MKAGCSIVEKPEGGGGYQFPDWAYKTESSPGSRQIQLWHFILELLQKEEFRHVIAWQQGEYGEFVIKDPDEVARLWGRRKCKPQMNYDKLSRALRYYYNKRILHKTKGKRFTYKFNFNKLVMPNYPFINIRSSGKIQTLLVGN
The method, boiled down: as §1

Test [19] deals with ETV6 (Homo sapiens, UniProt P41212 1-452). The method, boiled down:
as §1

Sequence of ETV5 (P41161 whole entry): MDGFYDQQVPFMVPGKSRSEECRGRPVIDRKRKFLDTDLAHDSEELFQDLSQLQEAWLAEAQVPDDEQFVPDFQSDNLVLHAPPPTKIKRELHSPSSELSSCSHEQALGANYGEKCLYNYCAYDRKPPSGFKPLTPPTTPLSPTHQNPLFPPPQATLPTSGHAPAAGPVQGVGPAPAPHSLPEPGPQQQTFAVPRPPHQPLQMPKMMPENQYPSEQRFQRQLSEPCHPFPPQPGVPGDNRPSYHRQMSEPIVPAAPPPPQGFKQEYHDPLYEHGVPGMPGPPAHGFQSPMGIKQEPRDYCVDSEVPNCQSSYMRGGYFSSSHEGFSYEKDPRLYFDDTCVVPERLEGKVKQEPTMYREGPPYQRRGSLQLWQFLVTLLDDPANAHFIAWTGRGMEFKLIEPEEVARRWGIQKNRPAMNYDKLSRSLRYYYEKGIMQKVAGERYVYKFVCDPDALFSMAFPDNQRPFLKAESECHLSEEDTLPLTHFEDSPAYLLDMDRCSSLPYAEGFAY
Sequence of ELF4 (Q99607 whole entry): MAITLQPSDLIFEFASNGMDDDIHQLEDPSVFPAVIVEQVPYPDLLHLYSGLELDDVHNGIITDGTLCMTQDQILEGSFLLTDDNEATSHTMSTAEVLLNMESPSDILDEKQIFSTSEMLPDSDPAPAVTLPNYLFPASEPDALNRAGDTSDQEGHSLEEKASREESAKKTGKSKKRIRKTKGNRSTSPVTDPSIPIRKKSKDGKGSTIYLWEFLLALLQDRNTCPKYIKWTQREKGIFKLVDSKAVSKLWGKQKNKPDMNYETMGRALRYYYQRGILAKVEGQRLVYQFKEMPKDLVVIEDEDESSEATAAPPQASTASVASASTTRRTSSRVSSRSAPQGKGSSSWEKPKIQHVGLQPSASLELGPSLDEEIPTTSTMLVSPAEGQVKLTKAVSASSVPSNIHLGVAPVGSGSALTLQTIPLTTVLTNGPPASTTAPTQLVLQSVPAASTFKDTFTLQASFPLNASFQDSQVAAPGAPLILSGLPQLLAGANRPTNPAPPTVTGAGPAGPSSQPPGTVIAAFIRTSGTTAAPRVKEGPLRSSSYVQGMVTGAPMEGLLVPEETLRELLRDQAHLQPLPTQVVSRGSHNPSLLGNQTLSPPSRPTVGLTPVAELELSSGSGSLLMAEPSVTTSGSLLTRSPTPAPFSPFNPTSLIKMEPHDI
Sequence of ETV6 (P41212 whole entry): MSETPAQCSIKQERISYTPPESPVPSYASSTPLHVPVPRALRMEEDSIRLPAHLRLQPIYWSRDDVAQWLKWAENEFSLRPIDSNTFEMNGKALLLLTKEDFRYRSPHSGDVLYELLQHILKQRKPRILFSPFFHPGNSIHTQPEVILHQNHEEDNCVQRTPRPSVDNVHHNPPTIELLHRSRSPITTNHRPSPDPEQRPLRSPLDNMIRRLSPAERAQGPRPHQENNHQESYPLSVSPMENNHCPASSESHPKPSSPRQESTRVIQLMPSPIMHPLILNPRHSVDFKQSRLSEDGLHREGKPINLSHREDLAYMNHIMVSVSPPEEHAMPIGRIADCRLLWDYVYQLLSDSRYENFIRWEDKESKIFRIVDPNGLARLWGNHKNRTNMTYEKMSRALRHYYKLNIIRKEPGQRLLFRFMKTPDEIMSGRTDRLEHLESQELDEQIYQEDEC
Sequence of SPIB (Q01892 whole entry): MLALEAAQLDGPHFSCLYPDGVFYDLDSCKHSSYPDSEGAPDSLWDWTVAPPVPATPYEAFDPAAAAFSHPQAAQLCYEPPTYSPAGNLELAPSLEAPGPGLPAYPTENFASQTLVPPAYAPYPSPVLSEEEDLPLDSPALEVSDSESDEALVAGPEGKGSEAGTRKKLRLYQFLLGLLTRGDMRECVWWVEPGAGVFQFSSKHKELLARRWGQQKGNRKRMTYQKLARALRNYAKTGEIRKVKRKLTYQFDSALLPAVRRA
Sequence of ETV1 (P50549 whole entry): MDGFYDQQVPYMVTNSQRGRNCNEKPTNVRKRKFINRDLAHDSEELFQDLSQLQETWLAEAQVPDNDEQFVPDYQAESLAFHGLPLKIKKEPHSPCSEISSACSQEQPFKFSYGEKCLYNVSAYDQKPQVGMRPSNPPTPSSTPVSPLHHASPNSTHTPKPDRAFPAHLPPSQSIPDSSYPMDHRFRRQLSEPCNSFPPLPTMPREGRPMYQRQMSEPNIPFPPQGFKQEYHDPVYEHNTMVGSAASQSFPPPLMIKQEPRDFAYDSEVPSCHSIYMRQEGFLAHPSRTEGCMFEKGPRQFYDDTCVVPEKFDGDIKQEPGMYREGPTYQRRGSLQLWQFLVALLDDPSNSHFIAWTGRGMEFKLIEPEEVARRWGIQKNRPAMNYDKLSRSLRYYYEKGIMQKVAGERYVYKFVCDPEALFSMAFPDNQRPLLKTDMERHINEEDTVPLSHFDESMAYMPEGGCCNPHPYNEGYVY
Sequence of ELF1 (P32519 whole entry): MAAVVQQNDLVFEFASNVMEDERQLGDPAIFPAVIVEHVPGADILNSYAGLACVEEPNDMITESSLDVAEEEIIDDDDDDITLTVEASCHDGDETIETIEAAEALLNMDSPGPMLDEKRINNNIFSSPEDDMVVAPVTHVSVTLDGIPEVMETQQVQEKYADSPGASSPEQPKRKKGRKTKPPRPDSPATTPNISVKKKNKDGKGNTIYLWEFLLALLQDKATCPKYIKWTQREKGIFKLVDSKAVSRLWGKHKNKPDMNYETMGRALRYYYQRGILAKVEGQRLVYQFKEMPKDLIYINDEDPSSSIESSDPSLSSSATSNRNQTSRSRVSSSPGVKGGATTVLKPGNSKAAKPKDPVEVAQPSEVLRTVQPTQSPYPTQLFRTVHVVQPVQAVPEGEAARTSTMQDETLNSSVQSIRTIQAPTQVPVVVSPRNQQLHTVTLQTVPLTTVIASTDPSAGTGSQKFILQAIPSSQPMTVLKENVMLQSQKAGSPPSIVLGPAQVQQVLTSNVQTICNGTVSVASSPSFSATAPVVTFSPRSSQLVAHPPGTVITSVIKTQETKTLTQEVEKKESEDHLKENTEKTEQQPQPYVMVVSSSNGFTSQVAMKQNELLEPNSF

In the case of GCAACC, the binding signal in [1] was 1.06 fold enrichment (6-mer frequency, TF over GST control); in test [2] it was 1.07 fold enrichment (6-mer frequency, TF over GST control); in [3], 1.06 fold enrichment (6-mer frequency, TF over GST control); in test [4] it was 1.04 fold enrichment (6-mer frequency, TF over GST control); in test [5], 1.13 fold enrichment (6-mer frequency, TF over GST control); in [6] it was 1.11 fold enrichment (6-mer frequency, TF over GST control). Besides, the binding signal in test [7] was 1.04 fold enrichment (6-mer frequency, TF over GST control); in test [8] it was 1.09 fold enrichment (6-mer frequency, TF over GST control); in test [9], 1.17 fold enrichment (6-mer frequency, TF over GST control); in test [10], 1.04 fold enrichment (6-mer frequency, TF over GST control); in [11] it was 1.09 fold enrichment (6-mer frequency, TF over GST control); in test [12] it was 1.03 fold enrichment (6-mer frequency, TF over GST control). For the same sequence, the binding signal in test [13] is 1.02 fold enrichment (6-mer frequency, TF over GST control); in [14] it was 1.1 fold enrichment (6-mer frequency, TF over GST control); in test [15], 1.03 fold enrichment (6-mer frequency, TF over GST control); in test [16], 1.03 fold enrichment (6-mer frequency, TF over GST control); in test [17] it was 1.02 fold enrichment (6-mer frequency, TF over GST control); in test [18], 1.02 fold enrichment (6-mer frequency, TF over GST control). The binding signal in test [19] is 1.02 fold enrichment (6-mer frequency, TF over GST control).

The values above are taken from publication PMC7862700, “An all-to-all approach to the identification of sequence-specific readers for epigenetic DNA modifications on cytosine”.
